From PubChem BioAssay (NCATS)
“And” between values parts separate entries of the source, which are not always exact repeats. Equal values may be shown once. Records with an inconclusive call do not appear. The source made the active and inactive calls. Unless noted, the call rests on the fitted dose curve; in most records, active means well fitted curve in the direction sought with a large enough effect; inconclusive means small, poorly fitted or top-dose-only effect, or another doubt; inactive means no such curve, though single readings can be large; an effect the other way counts as inactive or inconclusive.

Experiments:
[1] = MultiTox-Fluor Cytotoxicity Assay - LYMP1-001 - Live Cells (AID 947);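 further: 0% = DMSO only and full inhibition = tetraoctylammonium bromide control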
[2] = Cell Viability - LYMP1-002 - Assay at 16 hr (AID 948);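 further: 0% = DMSO alone and full effect = 92 µM tetraoctylammonium bromide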
Procedure, shortened: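 ATP luminescence (CellTiter-Glo) was measured after 16 hr compound exposure at 37 C of 2500 lymphoblastoid LYMP1-002 cells per well. Concentration-response curves were fitted with the Hill equation to give AC50.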

[3] = Cell Viability - LYMP2-003 (AID 965);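 further: cells exposed to compounds for 24 h before reading; 0% = DMSO only and full effect = 92 µM tetraoctylammonium bromide; nearly all actives have a fitted effect of over 50% in size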
Procedure, shortened: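 CellTiter-Glo luminescence quantified ATP loss after 24 h compound treatment of LYMP2-003 lymphoblastoid cells at 37 C. Titration series were fitted with the standard Hill equation to give AC50.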

[4] = Cell Viability - LYMP2-005 (AID 967);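 further: series mostly up to about 92 µM; plate controls were DMSO only for no effect and 92 µM tetraoctylammonium bromide control for full effect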
Procedure, shortened: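 LYMP2-005 human lymphoblastoid cells (2500/well) were treated with compounds for 24 h at 37 C. Intracellular ATP was then measured by CellTiter-Glo luminescence after 30 min at room temperature. AC50 values came from Hill-equation fits of qHTS concentration-response data.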

[5] = Cell Viability - LYMP2-008 (AID 980); further: on the % scale 0 is the no-effect control and ±100 the full control effect; nearly all actives have a fitted effect of over 60% in size
Procedure, shortened: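 Acute cytotoxicity is scored as concentration-dependent loss of cellular ATP in a human lymphoblastoid line after 24 hr treatment at 37 C. ATP is quantified by luciferase luminescence.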

[6] = Cell Viability - LYMP1-002 - Assay at 24 hr (AID 993); further: on the % scale 0 is the no-effect control and ±100 the full control effect
Procedure, shortened: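 qHTS, LYMP1-002 lymphoblastoid, 24 h cpd, 37 C, CellTiter-Glo ATP luminescence; AC50 via Hill eq.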

[7] = target: Bile acid receptor (Homo sapiens) (UniProt Q96RI1); test: qHTS assay for small molecule antagonists of farnesoid X receptor signaling (AID 588526; calls by dose curve; further: on the % scale 0 is the no-effect control and ±100 the full control effect)
Procedure, shortened: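 Antagonist mode: titrated compounds tested against chenodeoxycholic acid stimulation (normalized to 50 uM CDCA and DMSO) in GeneBLAzer HEK293T cells for 16 h. Beta-lactamase read by CCF4 fluorescence; IC50 from Hill fits.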

[8] = target: Glucocorticoid receptor (Homo sapiens) (UniProt P04150); test: qHTS assay for small molecule agonists of glucocorticoid receptor signaling (AID 588532; active means well fitted curve in the direction sought with a large enough effect in the signal ratio, with a control signal flat; the % refers to the signal ratio;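 further: 100% = dexamethasone at 0.1 µM and 0% = DMSO only wells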); conditions: HeLa MMTV-bla, beta-lactamase ratio, agonist, 18 h; stronger effect = higher value; percent of dexamethasone control, DMSO zero
Procedure, shortened: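 MMTV-bla HeLa beta-lactamase reporter cells in 1% charcoal/dextran FBS medium, compounds up to 92 uM for 18 h at 37 C, CCF4 readout; normalized to 0.1 uM dexamethasone (100%), EC50 and efficacy from Hill fits.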

[9] = target: Glucocorticoid receptor (Homo sapiens) (UniProt P04150); test: qHTS assay for small molecule antagonists of glucocorticoid receptor signaling (AID 588533; active means well fitted inhibition curve with a large enough effect in the signal ratio, with a control signal flat, not every such curve was filed as active; the % refers to the signal ratio;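 further: cells stimulated with 2 nM dexamethasone as agonist; on the % scale 0 is the no-effect control and ±100 the full control effect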)
Procedure, shortened: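 Antagonist-mode qHTS: compound titrations added to GRE-bla HeLa cells, then dexamethasone 2 nM final; 18 h, 37 C. CCF4 FRET fluorescence normalized to dexamethasone and DMSO; IC50 from Hill fit.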

[10] = qHTS assay for small molecule agonists of the antioxidant response element (ARE) signaling pathway (AID 651741; active means well fitted activation curve with a large enough effect in the signal ratio; the % refers to the signal ratio; further: potency means the concentration at half of the fitted maximal effect; on activation: % of control where 0% means no effect)
Procedure, shortened: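 HepG2 ARE-bla cells plated at 2,000 cells/well and incubated 5 h at 37 C/5% CO2 received 23 nL compound in DMSO. After 16 h at 37 C, LiveBLAzer B/G FRET substrate was applied for 2 h at room temperature and fluorescence read.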

[11] = qHTS assay for small molecule activators of the p53 signaling pathway (AID 651743; active means well fitted activation curve with a large enough effect in the signal ratio, not every such curve was filed as active; the % refers to the signal ratio; further: potency means the concentration at half of the fitted maximal effect; on activation: series mostly up to about 92 µM; % of control where 0% means no effect); conditions: HCT-116 p53RE-bla, beta-lactamase FRET ratio, 16 h; activation: stronger effect = higher value
Procedure, shortened: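 HCT-116 p53RE-bla, 4,000 cells/well; 5 h settle; cpd/DMSO 16 h, 37 C; LiveBLAzer B/G 2 h RT; fluorescence intensity.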

[12] = qHTS assay for small molecule disruptors of the mitochondrial membrane potential - 1 hr assay (AID 651754; calls by dose curve; further: nearly all actives have a fitted effect of over 35% in size; further: potency means the concentration at half of the fitted maximal effect)
Procedure, shortened: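 Steps: seed HepG2 cells and let attach overnight; pin-transfer compound or vehicle; incubate 1 hr at 37C; add Mito-MPS dye for 30 min; read two-channel fluorescence for monomer and aggregate forms.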

[13] = qHTS assay for small molecule disruptors of the mitochondrial membrane potential - 5 hr assay (AID 651755; calls by dose curve; further: nearly all actives have a fitted effect of over 40% in size; further: potency means the concentration at half of the fitted maximal effect)
Procedure, shortened: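 HepG2 cells (2,000/well), attached overnight, exposed to compound 5 hr at 37C, then Mito-MPS dye 30 min. Fluorescence read for monomers (490/535 nm) and aggregates (540/590 nm).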

[14] = target: Thyroid hormone receptor beta (Homo sapiens) (UniProt P10828); test: qHTS assay for small molecule antagonists of thyroid hormone receptor beta signaling (AID 588547; active means well fitted inhibition curve with a large enough effect in the signal ratio, with a control signal flat, not every such curve was filed as active; the % refers to the signal ratio;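 further: cells stimulated with 0.4 nM T3 agonist during compound exposure; series mostly up to about 77 µM; on the % scale 0 is the no-effect control and ±100 the full control effect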); conditions: TR-UAS-bla HEK293, beta-lactamase ratio, antagonist mode, 18 h
Procedure, shortened: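 TR-UAS-bla GripTite HEK293 cells in 2% charcoal/dextran FBS medium; compounds 0.59 nM to 92 uM with T3 at 0.4nM final, 18 h at 37 C. Beta-lactamase read by CCF4 fluorescence (460/530 nm); Hill fits gave IC50 and efficacy.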

[15] = qHTS assay for small molecule activators of the nuclear factor-kappa B (NF-kB) signaling pathway (AID 651749; active means well fitted activation curve with a large enough effect in the signal ratio; the % refers to the signal ratio; further: series mostly up to about 77 µM; % of control where 0% means no effect); conditions: NF-kB-bla ME-180 cells, beta-lactamase FRET ratio, 16 h; stronger effect = higher value
Procedure, shortened: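 Incubation lasted 16 hr at 37C in 5% CO2 after 23 nL compound addition to ME-180 NF-kB-bla cells. Activation appears as beta-lactamase-mediated FRET loss.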

[16] = target: Peroxisome proliferator-activated receptor delta (Homo sapiens) (UniProt Q03181); test: qHTS assay for small molecule agonists of peroxisome proliferator-activated receptor delta signaling (AID 588534; calls by dose curve;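 further: 0% = DMSO basal wells and 100% = positive control agonist at 10 µM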)
Procedure, shortened: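 Reporter cells were plated and held 5 hrs at 37 C before compounds were added. After 18 hrs at 37 C, CCF4 dye was loaded for 2 hrs at RT and fluorescence measured.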

[17] = qHTS assay for small molecule antagonists of peroxisome proliferator-activated receptor delta signaling (AID 588535; active means well fitted inhibition curve with a large enough effect in the signal ratio, with a control signal flat, not every such curve was filed as active; the % refers to the signal ratio;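 on max response: cells co-treated with a PPAR-delta agonist as stimulator during compound exposure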); conditions: HEK293T PPARd-UAS-bla, beta-lactamase FRET ratio, 18 h; 460 nm channel
Procedure, shortened: (§1)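 Cells were seeded at 4000 per well in assay medium containing 2% charcoal/dextran FBS and held 5 hrs at 37 C. Compounds were then added for 18 hrs. CCF4 substrate was applied for 2 hrs at room temperature before fluorescence reading.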

[18] = target: Peroxisome proliferator-activated receptor delta (Homo sapiens) (UniProt Q03181); test: as above
Procedure, shortened: as §1

[19] = target: Estrogen receptor (Homo sapiens) (UniProt P03372); test: qHTS assay for small molecule antagonists of estrogen receptor alpha signaling (AID 588513; active means well fitted curve in the direction sought with a large enough effect in the signal ratio, with a control signal flat, not every such curve was filed as active; the % refers to the signal ratio; further: on the % scale 0 is the no-effect control and ±100 the full control effect)
Procedure, shortened: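 Antagonist mode: inhibition of 0.5 nM 17-beta-estradiol-driven beta-lactamase reporter in HEK 293 ER-alpha-UAS-bla cells, 18 h at 37C, CCF4 readout after 2 h at RT. Normalised to estradiol and DMSO; titration fitted to Hill.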

[20] = target: Peroxisome proliferator-activated receptor gamma (Homo sapiens) (UniProt P37231); test: qHTS assay for small molecule antagonists of peroxisome proliferator-activated receptor gamma signaling (AID 588537; active means well fitted inhibition curve with a large enough effect in the signal ratio, with a control signal flat, not every such curve was filed as active; the % refers to the signal ratio;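 further: reporter cells co-stimulated with 50 nM rosiglitazone agonist during compound treatment; % of control where 0% means no effect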)
Procedure, shortened: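 Step one: plate 3000 HEK293 UAS-bla cells per well in medium with 1% stripped serum and hold 6-6.5 h at 37 C. Step two: add compound and 50 nM agonist for 16 h. Step three: CCF4 loading, fluorescence read.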

Sequence of Bile acid receptor (Homo sapiens) (Q96RI1 whole entry, looked up): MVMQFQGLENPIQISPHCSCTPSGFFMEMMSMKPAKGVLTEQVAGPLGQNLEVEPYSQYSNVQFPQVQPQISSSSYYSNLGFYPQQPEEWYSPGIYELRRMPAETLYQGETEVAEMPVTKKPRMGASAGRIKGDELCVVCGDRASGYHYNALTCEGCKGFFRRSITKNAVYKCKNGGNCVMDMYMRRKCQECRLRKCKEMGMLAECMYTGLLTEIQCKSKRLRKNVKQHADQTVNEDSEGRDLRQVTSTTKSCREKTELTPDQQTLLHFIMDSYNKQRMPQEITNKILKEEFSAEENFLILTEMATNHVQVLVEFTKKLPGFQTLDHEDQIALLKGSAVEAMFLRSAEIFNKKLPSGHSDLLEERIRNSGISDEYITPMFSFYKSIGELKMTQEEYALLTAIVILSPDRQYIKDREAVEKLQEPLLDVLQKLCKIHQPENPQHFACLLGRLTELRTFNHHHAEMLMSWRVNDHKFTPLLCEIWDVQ
Sequence of Peroxisome proliferator-activated receptor delta (Homo sapiens) (Q03181 whole entry, looked up): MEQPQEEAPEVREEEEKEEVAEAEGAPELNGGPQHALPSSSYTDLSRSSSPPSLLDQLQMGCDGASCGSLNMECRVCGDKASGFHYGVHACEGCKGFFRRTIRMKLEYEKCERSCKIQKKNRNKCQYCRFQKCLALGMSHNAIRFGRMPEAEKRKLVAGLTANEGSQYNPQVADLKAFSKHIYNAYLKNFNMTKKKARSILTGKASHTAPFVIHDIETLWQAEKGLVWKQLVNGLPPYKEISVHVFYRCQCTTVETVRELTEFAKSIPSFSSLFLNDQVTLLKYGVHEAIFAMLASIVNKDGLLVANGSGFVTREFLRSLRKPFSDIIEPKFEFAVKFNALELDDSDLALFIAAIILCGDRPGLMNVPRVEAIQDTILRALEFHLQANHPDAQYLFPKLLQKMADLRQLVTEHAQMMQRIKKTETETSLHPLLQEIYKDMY
Sequence of Thyroid hormone receptor beta (Homo sapiens) (P10828 whole entry, looked up): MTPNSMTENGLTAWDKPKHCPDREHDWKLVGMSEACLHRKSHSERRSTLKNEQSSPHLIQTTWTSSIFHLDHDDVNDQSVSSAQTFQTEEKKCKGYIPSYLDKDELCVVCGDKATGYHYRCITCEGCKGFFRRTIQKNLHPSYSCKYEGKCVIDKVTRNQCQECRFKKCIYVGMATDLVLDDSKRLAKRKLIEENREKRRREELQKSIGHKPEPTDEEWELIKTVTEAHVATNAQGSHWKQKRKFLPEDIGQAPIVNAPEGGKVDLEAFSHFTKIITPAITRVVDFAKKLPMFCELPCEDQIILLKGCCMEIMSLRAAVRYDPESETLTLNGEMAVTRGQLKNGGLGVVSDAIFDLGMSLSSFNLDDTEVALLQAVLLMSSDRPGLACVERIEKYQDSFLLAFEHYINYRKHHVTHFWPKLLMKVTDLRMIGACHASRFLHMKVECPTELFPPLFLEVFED
Sequence of Glucocorticoid receptor (Homo sapiens) (P04150 whole entry, looked up): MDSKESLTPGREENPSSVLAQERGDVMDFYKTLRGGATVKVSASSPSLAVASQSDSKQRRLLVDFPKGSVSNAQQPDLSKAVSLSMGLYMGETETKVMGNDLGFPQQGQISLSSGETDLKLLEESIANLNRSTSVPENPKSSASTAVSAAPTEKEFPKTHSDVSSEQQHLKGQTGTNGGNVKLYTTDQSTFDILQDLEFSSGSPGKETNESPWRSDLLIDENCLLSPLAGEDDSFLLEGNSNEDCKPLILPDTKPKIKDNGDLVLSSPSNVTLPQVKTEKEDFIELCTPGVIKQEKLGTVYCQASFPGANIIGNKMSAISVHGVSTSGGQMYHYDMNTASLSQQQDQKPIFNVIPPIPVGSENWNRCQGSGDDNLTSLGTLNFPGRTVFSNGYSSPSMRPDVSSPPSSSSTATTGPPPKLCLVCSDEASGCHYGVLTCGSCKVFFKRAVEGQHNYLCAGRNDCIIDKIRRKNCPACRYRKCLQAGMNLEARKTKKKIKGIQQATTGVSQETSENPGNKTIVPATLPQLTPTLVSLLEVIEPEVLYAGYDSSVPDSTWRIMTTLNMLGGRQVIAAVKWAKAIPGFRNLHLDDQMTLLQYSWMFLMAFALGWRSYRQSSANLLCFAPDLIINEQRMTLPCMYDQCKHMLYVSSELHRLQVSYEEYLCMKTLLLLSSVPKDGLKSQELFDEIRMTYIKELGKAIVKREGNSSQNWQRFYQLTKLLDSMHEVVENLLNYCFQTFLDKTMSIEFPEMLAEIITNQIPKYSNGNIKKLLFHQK
Sequence of Peroxisome proliferator-activated receptor gamma (Homo sapiens) (P37231 whole entry, looked up): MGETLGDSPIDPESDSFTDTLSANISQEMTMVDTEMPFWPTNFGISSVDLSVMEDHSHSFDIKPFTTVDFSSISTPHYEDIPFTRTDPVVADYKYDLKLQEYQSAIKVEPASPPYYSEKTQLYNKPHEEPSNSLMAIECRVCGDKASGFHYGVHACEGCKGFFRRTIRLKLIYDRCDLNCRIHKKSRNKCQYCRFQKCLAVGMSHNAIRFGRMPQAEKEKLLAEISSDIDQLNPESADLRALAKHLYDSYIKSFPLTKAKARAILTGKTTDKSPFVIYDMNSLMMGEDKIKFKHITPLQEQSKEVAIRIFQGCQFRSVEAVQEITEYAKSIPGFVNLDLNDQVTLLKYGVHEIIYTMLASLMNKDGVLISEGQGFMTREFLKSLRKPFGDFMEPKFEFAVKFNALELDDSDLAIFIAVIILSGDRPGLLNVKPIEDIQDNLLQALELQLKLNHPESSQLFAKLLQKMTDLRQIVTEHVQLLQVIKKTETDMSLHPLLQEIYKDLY
Sequence of Estrogen receptor (Homo sapiens) (P03372 whole entry, looked up): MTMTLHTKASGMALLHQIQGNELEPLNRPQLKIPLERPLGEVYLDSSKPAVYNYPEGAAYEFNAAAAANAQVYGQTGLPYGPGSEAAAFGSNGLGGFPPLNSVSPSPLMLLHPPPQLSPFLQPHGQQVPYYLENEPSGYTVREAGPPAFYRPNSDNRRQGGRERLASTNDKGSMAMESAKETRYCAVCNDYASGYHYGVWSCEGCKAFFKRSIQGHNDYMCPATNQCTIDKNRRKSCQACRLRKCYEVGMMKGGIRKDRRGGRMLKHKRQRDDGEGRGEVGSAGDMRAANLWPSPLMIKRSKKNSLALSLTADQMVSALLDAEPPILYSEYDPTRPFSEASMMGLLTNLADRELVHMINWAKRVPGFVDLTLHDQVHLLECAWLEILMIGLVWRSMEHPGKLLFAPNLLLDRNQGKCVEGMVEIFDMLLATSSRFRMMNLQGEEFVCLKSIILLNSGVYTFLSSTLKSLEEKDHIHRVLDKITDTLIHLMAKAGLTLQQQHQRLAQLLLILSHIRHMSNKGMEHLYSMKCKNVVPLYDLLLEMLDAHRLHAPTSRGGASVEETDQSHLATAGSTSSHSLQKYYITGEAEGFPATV

CN(C)c1ccccc1
inactive: outcome [1] | outcome [2] | Potency [3] | Potency [4] | Potency [5] | Potency [6] | outcome [7] | activation [8] -11% | outcome [9] | Potency [10] | activation [11] -3.2% | Potency [12] | Potency [13]

c1ccc(OCC2CO2)cc1 (stereo unspecified)
inactive: Potency [3] | Potency [4] | Potency [5] | Potency [6] | activation [8] -7.97% | outcome [9] | activity change % (negative = inhibition) [14] 6.77% | Potency [10] | activation [11] -2.65% | activation [15] 0.652% | Potency [12]

Clc1cccc2ccccc12
inactive: Potency [3] | Potency [4] | Potency [5] | Potency [6] | outcome [16] | outcome [18] | activity change % (negative = inhibition) [14] -4.95% | Potency [10] | activation [15] 0.856% | Potency [12] | Potency [13]
-15.1%: max response [17]

Cc1ccc(N)cc1N
inactive: outcome [1] | outcome [2] | Potency [4] | Potency [5] | Potency [19] | outcome [7] | activation [8] -6.12% and -1.93% | outcome [9] | outcome [16] | outcome [18] | Potency [20] | activity change % (negative = inhibition) [14] 0.49% and -2.4% | activation [15] -0.705% and -3.37%
active: Potency [12] 23.7 µM | Potency [13] 29.8 µM
0.381% and -13.2%: max response [17]

Cl/C=C/Cl
inactive: outcome [1] | Potency [3] | Potency [4] | Potency [5] | Potency [6] | Potency [19] | activation [8] -4.99% | outcome [9] | outcome [18] | Potency [10] | activation [11] -3.7% | activation [15] -1.04%
-19.1%: max response [17]

Cc1ccc2c(C)cccc2c1
16.7%: max response [17]
inactive: outcome [2] | Potency [3] | Potency [5] | Potency [19] | activation [8] -2.73% | outcome [9] | outcome [16] | outcome [18] | Potency [20] | activity change % (negative = inhibition) [14] 8.64% | Potency [10] | activation [11] -0.174% | Potency [12]

CCCCC(=O)Cl
inactive: outcome [1] | outcome [2] | Potency [3] | Potency [4] | Potency [6] | outcome [7] | outcome [9] | outcome [16] | activation [11] 1.32% | activation [15] -1.31% | Potency [12] | Potency [13]
20%: max response [17]

CCCCC#N
inactive: outcome [2] | Potency [3] | Potency [4] | Potency [5] | Potency [6] | Potency [19] | outcome [16] | outcome [18] | Potency [10] | activation [11] -7.46% | Potency [12] | Potency [13]
-3.23%: max response [17]

C=CC(=O)OCCN(C)C
inactive: outcome [1] | outcome [2] | Potency [3] | Potency [4] | Potency [6] | activation [8] 1.15% | outcome [16] | outcome [18] | activity change % (negative = inhibition) [14] -23.4% | Potency [10] | activation [11] 0.0499% | activation [15] -1.13% | Potency [12] | Potency [13]
29.8%: max response [17]

CC1CC(=O)O1 (stereo unspecified)
2.28%: max response [17]
inactive: outcome [1] | outcome [2] | Potency [3] | Potency [5] | Potency [6] | outcome [7] | activation [8] 4.16% | outcome [9] | outcome [16] | outcome [18] | Potency [20] | Potency [10] | Potency [13]

CCCCNC(=O)n1c(NC(=O)OC)nc2ccccc21
inactive: outcome [2] | Potency [3] | Potency [4] | Potency [5] | Potency [6] | Potency [19] | activation [8] -10.9% | activity change % (negative = inhibition) [14] -13.8% and -24% | Potency [10] | activation [15] -0.565% and 0.0154% | Potency [12] | Potency [13]
active: Potency [11] 14.1 µM

CC(C)(Cl)Cl
-19.4%: max response [17]
inactive: outcome [1] | Potency [3] | Potency [4] | Potency [5] | Potency [6] | outcome [16] | Potency [20] | activity change % (negative = inhibition) [14] -3.24% | Potency [10] | activation [11] -1.59% | activation [15] 0.397% | Potency [12]

CC(C)(C)C(O)(CCc1ccc(Cl)cc1)Cn1cncn1 (stereo unspecified)
-43.6% and 58.8%: max response [17]
inactive: outcome [1] | outcome [2] | Potency [3] | Potency [4] | Potency [5] | Potency [6] | activation [8] 3.38% and -5.28% | outcome [9] | outcome [16] | outcome [18] | Potency [20] | activity change % (negative = inhibition) [14] -8.05% and 4.64% | Potency [10] | activation [15] -0.348% and -1.3% | Potency [12] | Potency [13]

CSSC
inactive: outcome [2] | Potency [3] | Potency [4] | Potency [5] | Potency [6] | outcome [16] | activity change % (negative = inhibition) [14] -18.7% | Potency [10]

Oc1cc(Cl)ccc1Cl
32.2% and -9.59%: max response [17]
inactive: outcome [2] | Potency [3] | Potency [4] | Potency [6] | activation [8] 0.0862% and 2.52% | outcome [9] | outcome [16] | outcome [18] | Potency [20] | activity change % (negative = inhibition) [14] -3.5% | Potency [10] | activation [11] 0.543% and -4% | activation [15] -0.753% and -0.792% | Potency [13]

O=[N+]([O-])c1cc(Cl)c(Cl)cc1Cl
active: Potency [10] 26.6 µM
5.75%: max response [17]
inactive: outcome [1] | outcome [2] | Potency [3] | Potency [4] | Potency [5] | Potency [6] | Potency [19] | activation [8] -2.16% | outcome [9] | outcome [18] | Potency [20] | Potency [12] | Potency [13]

ClP(Cl)(Cl)(Cl)Cl
inactive: outcome [1] | outcome [2] | Potency [3] | Potency [4] | Potency [5] | Potency [6] | Potency [19] | outcome [7] | activation [8] -4.5% | outcome [9] | outcome [16] | activity change % (negative = inhibition) [14] -5.32% | Potency [10] | activation [11] -1.29% | activation [15] -0.207% | Potency [12]
